Laboratory results taken from PubChem BioAssay (NCATS).
Inconclusive results are not listed. The source made the active and inactive calls. Unless noted, calls follow the shape of the dose curve; as a rule, active = well fitted curve in the direction sought with a large enough effect; inconclusive = small, poorly fitted or top-dose-only effect, or another doubt; inactive = no such curve, though single readings can be large; an effect the other way counts as inactive or inconclusive.

How the values were obtained:
[1] = AP1 Signaling Pathway (AID 357; active = well fitted curve in either direction with a large enough effect, not every such curve was filed as active;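 also: ME-180 reporter cells stimulated with EGF at its EC50 level; % is scaled to controls: 0 for no effect and ±100 for the full control effect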); details: ME-180 AP-1-bla reporter, EGF-induced, beta-lactamase ratio, 5 h; at 7.69 µM (top of the series) unless noted
Summary of the method: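 Modulation of EGF-driven AP-1 transcription was assessed with a beta-lactamase reporter in ME-180 cells. Compound and EC50 EGF were co-incubated 5 hours at 37 °C before 2.5-hour CCF4 loading at room temperature and dual-emission reading.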

[2] = NFAT Signaling Pathway (AID 444; active = well fitted curve in either direction with a large enough effect, not every such curve was filed as active;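 also: carbachol stimulus at about its EC50 of 1 µM final; % is scaled to controls: 0 for no effect and ±100 for the full control effect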); details: Jurkat NFAT-bla M1, carbachol, beta-lactamase ratio, 5 h; at 7.69 µM (top of the series) unless noted
Summary of the method: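 Jurkat cells carrying an NFAT-driven β-lactamase reporter and co-transfected muscarinic M1 receptor were treated with compound plus carbachol (1 uM final, an EC50 level) for 5 h at 37 °C. CCF4 loading followed for 1 h at RT; 460/530 nm ratio gave %activity.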

[3] = Stat Signaling Pathway (AID 446; active = well fitted curve in either direction with a large enough effect, not every such curve was filed as active;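 also: ME-180 cervical cancer cells given 40 pM IL-6 alongside compound; SIE-controlled beta-lactamase reporter measured as 460/530 nm FRET emission ratio; % is scaled to controls: 0 for no effect and ±100 for the full control effect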); details: ME-180 (cervical carcinoma) SIE beta-lactamase reporter, IL-6 stimulated, 5 h; at 7.69 µM (top of the series) unless noted
Summary of the method: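 Overnight-plated ME-180 cells bearing a STAT Inducible Element beta-lactamase reporter; 5 h co-exposure to compound and 40 pM IL-6; values normalized to 300 pM IL-6 and 125 nM JAK inhibitor controls.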

[4] = biological target: Glucocorticoid receptor (Homo sapiens) (UniProt P04150); assay: GR-GFP Redistribution (AID 450;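 active = compounds whose dose series gives a full or clear partial fitted curve of increased nuclear translocation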; also: potency is read from the fitted curve at half-maximal effect); details: U2OS GR-GFP nuclear translocation, laser cytometry, 2 h
[5] = biological target: Glucocorticoid receptor (Homo sapiens) (UniProt P04150); assay: GR-EFC Redistribution (AID 451; calls by dose curve; also: potency is read from the fitted curve at half-maximal effect); details: CHO-K1 GR-EFC translocation, beta-gal luminescence, 2 h
Summary of the method: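 CHO-K1 cells stably expressing nuclear-localized β-gal enzyme acceptor and GR fused C-terminally to the enzyme donor fragment; ligand-driven nuclear translocation restores β-gal by complementation. Compounds titrated up to 46 uM final, 2 h at 37 °C; luminescence read.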

[6] = biological target: Mitogen-activated protein kinase 10 (Mus musculus) (UniProt Q61831); assay: JNK3 AlphaScreen Assay (AID 530; active = well fitted curve in either direction with a large enough effect, not every such curve was filed as active;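 also: kinase came from lysate of stimulated human HepG2 cells; signal reports phosphorylation of biotinylated GST-cJun 1-79 at Ser73 with 10 µM ATP; % is scaled to controls: 0 for no effect and ±100 for the full control effect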)
Summary of the method: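 Phosphorylation of biotinylated GST-cJun(1-79) at Ser73 is measured by AlphaScreen proximity luminescence. Enzyme is JNK3 in HepG2 lysates activated with interleukin-1beta and tumor necrosis factor alpha; ATP is 10 uM final.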

[7] = biological target: 3',5'-cyclic-AMP phosphodiesterase 4B (Homo sapiens) (UniProt Q07343); assay: qHTS Assay for Inhibitors of PDE-IV (AID 607; active = well fitted activation curve with a large enough effect in the main read-out, with a control signal flat, not every such curve was filed as active; also: % of control where 0% means no effect)
Summary of the method: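 Live HEK293 cells with a modified cyclic nucleotide-gated (CNG) channel report intracellular cAMP via membrane-potential dye fluorescence (ex 535/em 590 nm). Endogenous PDE-IV was targeted. Compounds were tested at up to 22.9 uM final; RO 20-1724 100 uM served as control.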

[8] = qHTS Assay for Lipid Storage Modulators (AID 1519; calls by dose curve); details: Drosophila S3 cells, BODIPY lipid droplet/cell ratio, laser cytometry, cells loaded with oleic acid; for activity change, negative = inhibition: at 57.5 µM (top of the series)
Summary of the method: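 Cells seeded at 5,000 per well were treated with compounds over a concentration series and loaded with oleic acid (400 uM, as added). Lipid droplet fluorescence (488 nm excitation, 500-530 nm channel) was read by laser-scanning cytometry and normalized to 20 uM Triacsin C.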

[9] = biological target: Dual specificity protein kinase CLK4 (Homo sapiens) (UniProt Q9HAZ1); assay: qHTS Assay for Inhibitors of CDC-like Kinase 4 (Kinase-Glo Assay) (AID 1770); also: nearly all actives have a fitted effect of over 65% in size; also: potency is read from the fitted curve at half-maximal effect
Summary of the method: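 Recombinant human Clk4 (25 nM) phosphorylated RS repeat peptide (100 uM) with 1 uM ATP in Tris pH 7.5/MgCl2/EGTA/DTT/Triton buffer for 4.5 h at room temperature. Residual ATP was quantified by Kinase-Glo luciferase luminescence.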

[10] = biological target: Dual specificity protein kinase CLK4 (Homo sapiens) (UniProt Q9HAZ1); assay: qHTS Assay for Inhibitors of CDC-like Kinase 4 (ADP-Glo Assay) (AID 1771); also: nearly all actives have a fitted effect of over 70% in size; also: potency is read from the fitted curve at half-maximal effect
Summary of the method: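 ADP production was read by ADP-Glo luminescence after residual ATP depletion, following 1 h room-temperature reaction of 25 nM Clk4, 1 uM ATP and 100 uM RS peptide with MgCl2, EGTA, DTT and Triton X-100.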

[11] = biological target: Dual specificity protein kinase CLK4 (Homo sapiens) (UniProt Q9HAZ1); assay: qHTS Assay for Inhibitors of CDC-like Kinase 4 (ADP-FP Assay) (AID 1795); also: % is scaled to controls: 0 for no effect and ±100 for the full control effect; nearly all actives have a fitted effect of over 60% in size
Summary of the method: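 Recombinant human Clk4 (6.25 nM) phosphorylated RS repeat peptide (100 uM) with 1 uM ATP in Tris pH 7.5/MgCl2/EGTA/DTT/Triton buffer for one hour. ADP was quantified by Transcreener competitive fluorescence polarization against an ADP calibration curve.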

[12] = biological target: Ubiquitin carboxyl-terminal hydrolase 1 (Homo sapiens) (UniProt O94782); assay: Inhibitors of USP1/UAF1: Pilot qHTS (AID 504865);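 also: rhodamine fluorescence freed from ubiquitin-rhodamine substrate followed over time; top concentration of the series differs between compounds; % is scaled to controls: 0 for no effect and ±100 for the full control effect; nearly all actives have a fitted effect of over 35% in size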
Summary of the method: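 USP1/UAF1 complex (1nM) preincubated with compound 15 min at room temperature, then Ub-Rho substrate (150nM final) added. Fluorescence read kinetically at 480/540 nm, 6 reads every 60 seconds. Buffer: 50mM HEPES pH 7.8, 0.5mM EDTA, 0.1 mg/ml BSA, 1mM TCEP, 0.01% Tween-20.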

[13] = Primary qHTS for small molecule stabilizers of the endoplasmic reticulum resident proteome: Secreted ER Calcium Modulated Protein (SERCaMP) assay (AID 1508630); also: % is scaled to controls: 0 for no effect and ±100 for the full control effect
Summary of the method: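 The SH-SY5Y reporter protocol was run at 3 concentrations up to 38.3 uM (primary) or 11 concentrations (follow-up): 16 h compound, 100 nM thapsigargin for 4 h, then extracellular luciferase luminescence.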

[14] = biological target: Cytochrome P450 1A2 (Homo sapiens) (UniProt P05177); assay: p450-cyp1a2 (AID 410; calls by dose curve; also: potency is read from the fitted curve at half-maximal effect)
Summary of the method: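 Luminescent demethylation readout: Luciferin-ME (100uM, equal to Km) turned over by 20nM CYP1A2 for 60 min at room temperature after NADPH regeneration addition, following 10 min compound preincubation. Normalization used 57 uM furafylline as full inhibition.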

[15] = biological target: Lysosomal acid glucosylceramidase (Homo sapiens) (UniProt P04062); assay: Glucocerebrosidase-p2 (AID 348; in the data active = potency below about 10 µM; also: potency is read from the fitted curve at half-maximal effect); details: purified GBA, blue fluorogenic substrate, 40 min
Summary of the method: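 Normal human glucocerebrosidase (0.2 nM) with blue fluorogenic substrate (80 uM final) in citrate/phosphate pH 5.9 with 10mM sodium taurocholate, 0.01% tween-20; 40 min RT, NaOH/glycine stop; fluorescence Ex 365/Em 440; AC50 from a titration from 0.6 nM upwards.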

[16] = biological target: Cytochrome P450 3A4 (Homo sapiens) (UniProt P08684); assay: qHTS Assay for Activators of Cytochrome P450 3A4 (AID 885); also: nearly all actives have a fitted effect of over 65% in size
Summary of the method: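 Using 20nM recombinant human CYP3A4 in potassium phosphate (200mM), substrate Luciferin-PPXE at 25uM, luminescent luciferin detection followed a 60-min RT NADPH reaction; data scaled to 57 uM ketoconazole.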

[17] = biological target: Cytochrome P450 2C9 (Homo sapiens) (UniProt P11712); assay: qHTS Assay for Inhibitors and Substrates of Cytochrome P450 2C9 (AID 883); also: % is scaled to controls: 0 for no effect and ±100 for the full control effect; nearly all actives have a fitted effect of over 60% in size
Summary of the method: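 Human CYP2C9 (10nM) hydroxylated Luciferin-H (100uM, at its KM) to luciferin in 25mM KPO4. Compound was preincubated 10 min at 37C, then NADPH regeneration started a 60 min reaction at 37C. Luminescence was read after detection reagent, normalized to 57uM sulphaphenazole.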

[18] = biological target: Cytochrome P450 3A4 (Homo sapiens) (UniProt P08684); assay: qHTS Assay for Inhibitors and Substrates of Cytochrome P450 3A4 (AID 884); also: potency is read from the fitted curve at half-maximal effect; nearly all actives have a fitted effect of over 50% in size
Summary of the method: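 Luminescent readout of luciferin produced by CYP3A4 (20 nM) dealkylation of Luciferin-PPXE, 25 uM (its KM). NADPH-driven reaction ran 60 min at RT after 10 min compound preincubation; data scaled to 57 uM ketoconazole as 100% inhibition.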

[19] = measured here: cell count channel max response
[20] = measured here: lipid channel max response

Cytochrome P450 3A4 (Homo sapiens), sequence (P08684 whole entry, looked up): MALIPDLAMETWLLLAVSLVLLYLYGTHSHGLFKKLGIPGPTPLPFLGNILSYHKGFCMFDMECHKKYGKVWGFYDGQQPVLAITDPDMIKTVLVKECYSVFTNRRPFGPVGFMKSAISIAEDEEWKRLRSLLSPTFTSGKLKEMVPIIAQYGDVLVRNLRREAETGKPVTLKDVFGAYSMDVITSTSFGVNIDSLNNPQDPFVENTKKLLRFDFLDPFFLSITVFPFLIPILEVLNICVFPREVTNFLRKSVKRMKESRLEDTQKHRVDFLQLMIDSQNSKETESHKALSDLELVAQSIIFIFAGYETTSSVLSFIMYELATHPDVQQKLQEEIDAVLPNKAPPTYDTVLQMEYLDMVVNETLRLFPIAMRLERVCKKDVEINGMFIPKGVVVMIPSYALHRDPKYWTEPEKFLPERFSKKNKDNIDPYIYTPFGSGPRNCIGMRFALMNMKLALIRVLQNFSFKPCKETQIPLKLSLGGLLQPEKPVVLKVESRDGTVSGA
Lysosomal acid glucosylceramidase (Homo sapiens), sequence (P04062 whole entry, looked up): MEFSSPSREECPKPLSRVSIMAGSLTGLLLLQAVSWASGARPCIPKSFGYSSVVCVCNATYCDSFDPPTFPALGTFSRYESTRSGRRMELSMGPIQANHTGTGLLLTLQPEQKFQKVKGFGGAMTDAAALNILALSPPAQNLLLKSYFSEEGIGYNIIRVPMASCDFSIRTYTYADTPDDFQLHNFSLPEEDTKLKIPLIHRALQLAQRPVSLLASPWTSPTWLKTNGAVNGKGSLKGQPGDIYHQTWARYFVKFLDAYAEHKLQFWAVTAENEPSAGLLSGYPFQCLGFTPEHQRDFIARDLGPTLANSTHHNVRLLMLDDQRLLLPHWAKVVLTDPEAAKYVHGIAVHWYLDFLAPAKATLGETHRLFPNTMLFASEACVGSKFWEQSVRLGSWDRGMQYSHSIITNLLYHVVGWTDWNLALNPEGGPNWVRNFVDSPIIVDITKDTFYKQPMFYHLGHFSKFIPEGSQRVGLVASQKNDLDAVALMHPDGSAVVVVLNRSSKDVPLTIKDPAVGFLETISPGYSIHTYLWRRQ
Glucocorticoid receptor (Homo sapiens), sequence (P04150 whole entry, looked up, the tested form may be a part): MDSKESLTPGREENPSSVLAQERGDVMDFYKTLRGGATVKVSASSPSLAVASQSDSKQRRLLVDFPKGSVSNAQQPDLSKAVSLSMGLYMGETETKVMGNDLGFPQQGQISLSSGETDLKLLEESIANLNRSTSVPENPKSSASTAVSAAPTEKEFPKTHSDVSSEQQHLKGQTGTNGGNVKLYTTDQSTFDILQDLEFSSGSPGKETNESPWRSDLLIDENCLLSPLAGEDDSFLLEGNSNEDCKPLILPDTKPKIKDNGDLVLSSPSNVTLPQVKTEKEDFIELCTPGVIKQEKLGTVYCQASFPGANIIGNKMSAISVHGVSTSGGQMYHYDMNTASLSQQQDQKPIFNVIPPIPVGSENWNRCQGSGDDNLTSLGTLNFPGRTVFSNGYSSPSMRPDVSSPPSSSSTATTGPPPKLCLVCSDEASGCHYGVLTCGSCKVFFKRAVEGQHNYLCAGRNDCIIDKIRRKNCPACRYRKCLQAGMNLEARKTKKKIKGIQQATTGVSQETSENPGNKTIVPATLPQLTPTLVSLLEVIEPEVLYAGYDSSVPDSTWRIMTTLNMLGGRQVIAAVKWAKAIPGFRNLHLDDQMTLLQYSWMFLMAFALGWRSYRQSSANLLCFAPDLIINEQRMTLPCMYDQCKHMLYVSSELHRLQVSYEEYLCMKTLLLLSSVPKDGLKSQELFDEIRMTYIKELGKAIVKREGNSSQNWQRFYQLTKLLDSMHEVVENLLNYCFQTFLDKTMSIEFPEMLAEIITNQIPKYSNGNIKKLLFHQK
Dual specificity protein kinase CLK4 (Homo sapiens), sequence (Q9HAZ1 whole entry, looked up): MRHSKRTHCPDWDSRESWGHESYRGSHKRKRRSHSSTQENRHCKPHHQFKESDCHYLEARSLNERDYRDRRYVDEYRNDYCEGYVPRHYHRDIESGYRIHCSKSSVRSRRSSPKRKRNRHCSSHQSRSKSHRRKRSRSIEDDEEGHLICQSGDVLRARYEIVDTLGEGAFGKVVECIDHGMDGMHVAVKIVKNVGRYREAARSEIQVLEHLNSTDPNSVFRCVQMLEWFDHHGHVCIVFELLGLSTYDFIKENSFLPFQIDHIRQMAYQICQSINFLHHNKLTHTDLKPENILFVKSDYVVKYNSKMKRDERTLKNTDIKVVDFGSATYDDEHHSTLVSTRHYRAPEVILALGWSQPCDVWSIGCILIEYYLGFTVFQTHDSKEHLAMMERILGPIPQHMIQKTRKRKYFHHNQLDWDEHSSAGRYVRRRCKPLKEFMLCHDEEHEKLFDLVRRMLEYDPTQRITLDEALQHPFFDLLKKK
Cytochrome P450 1A2 (Homo sapiens), sequence (P05177 whole entry, looked up): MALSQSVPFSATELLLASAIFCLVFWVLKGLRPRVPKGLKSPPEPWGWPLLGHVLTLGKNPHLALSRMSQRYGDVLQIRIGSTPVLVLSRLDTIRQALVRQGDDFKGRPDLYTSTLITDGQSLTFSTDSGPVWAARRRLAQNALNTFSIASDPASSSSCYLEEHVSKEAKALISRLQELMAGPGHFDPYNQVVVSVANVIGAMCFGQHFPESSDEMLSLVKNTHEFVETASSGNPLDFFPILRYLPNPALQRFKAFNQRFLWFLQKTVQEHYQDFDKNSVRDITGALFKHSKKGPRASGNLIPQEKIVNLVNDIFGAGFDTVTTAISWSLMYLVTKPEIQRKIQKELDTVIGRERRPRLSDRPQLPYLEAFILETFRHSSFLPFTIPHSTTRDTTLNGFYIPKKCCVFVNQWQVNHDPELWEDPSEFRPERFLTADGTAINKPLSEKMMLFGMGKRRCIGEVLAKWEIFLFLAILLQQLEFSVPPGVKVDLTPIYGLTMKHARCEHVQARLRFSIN
3',5'-cyclic-AMP phosphodiesterase 4B (Homo sapiens), sequence (Q07343 whole entry, looked up): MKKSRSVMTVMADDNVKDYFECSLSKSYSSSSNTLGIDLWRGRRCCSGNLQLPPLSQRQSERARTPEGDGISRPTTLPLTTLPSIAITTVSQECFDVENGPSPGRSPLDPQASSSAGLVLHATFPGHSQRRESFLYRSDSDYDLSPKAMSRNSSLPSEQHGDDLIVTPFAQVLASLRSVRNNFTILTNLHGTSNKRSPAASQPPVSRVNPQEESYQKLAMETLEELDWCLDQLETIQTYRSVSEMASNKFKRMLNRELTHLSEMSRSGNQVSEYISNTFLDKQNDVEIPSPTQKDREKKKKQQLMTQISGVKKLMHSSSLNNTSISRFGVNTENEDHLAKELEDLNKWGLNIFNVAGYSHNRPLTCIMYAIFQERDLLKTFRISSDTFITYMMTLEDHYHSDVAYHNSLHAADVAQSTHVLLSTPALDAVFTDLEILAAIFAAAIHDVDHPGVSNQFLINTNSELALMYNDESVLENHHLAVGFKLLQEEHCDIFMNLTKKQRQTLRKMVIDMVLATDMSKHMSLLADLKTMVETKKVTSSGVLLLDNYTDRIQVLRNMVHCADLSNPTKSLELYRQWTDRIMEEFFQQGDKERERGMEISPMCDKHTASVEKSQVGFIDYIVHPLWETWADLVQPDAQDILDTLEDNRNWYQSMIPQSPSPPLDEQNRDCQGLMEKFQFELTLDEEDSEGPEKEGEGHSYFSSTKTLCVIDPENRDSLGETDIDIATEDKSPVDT
Ubiquitin carboxyl-terminal hydrolase 1 (Homo sapiens), sequence (O94782 whole entry, looked up): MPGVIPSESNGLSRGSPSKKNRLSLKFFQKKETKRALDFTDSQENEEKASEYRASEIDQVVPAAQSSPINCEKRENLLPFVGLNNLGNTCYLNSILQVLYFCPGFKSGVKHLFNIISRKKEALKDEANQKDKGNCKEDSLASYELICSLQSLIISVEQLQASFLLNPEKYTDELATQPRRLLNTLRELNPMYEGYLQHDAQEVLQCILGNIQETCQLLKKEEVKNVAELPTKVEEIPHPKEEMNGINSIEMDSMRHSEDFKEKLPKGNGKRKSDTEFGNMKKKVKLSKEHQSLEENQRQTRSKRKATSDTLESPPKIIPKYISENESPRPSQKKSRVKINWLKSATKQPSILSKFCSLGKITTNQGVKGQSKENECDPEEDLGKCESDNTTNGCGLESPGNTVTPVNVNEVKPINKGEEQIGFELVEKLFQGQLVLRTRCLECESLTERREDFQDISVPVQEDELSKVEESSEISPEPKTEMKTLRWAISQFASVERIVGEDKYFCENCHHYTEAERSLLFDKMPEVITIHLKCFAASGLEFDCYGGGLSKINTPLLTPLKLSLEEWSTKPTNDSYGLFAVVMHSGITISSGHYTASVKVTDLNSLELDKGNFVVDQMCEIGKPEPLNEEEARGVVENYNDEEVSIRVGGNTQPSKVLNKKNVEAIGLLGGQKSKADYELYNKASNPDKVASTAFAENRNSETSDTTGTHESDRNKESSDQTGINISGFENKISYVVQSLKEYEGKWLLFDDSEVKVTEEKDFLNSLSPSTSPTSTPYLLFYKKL
Cytochrome P450 2C9 (Homo sapiens), sequence (P11712 whole entry, looked up): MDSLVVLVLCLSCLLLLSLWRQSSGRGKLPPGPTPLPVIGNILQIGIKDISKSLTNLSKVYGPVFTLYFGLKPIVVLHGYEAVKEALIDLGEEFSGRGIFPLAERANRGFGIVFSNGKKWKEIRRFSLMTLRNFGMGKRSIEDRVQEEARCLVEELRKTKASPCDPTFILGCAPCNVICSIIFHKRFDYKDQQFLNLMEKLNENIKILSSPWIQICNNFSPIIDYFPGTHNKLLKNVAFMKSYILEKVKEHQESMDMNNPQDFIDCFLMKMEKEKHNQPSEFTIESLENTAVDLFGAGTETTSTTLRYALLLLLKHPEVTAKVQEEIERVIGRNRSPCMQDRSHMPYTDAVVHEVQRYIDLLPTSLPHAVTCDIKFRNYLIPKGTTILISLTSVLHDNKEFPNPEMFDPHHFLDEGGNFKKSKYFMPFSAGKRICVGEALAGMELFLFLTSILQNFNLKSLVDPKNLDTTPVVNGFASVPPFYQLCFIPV

Row | SMILES | activity change, negative = inhibition [1] | activity change, negative = inhibition [2] | activity, negative = inhibition [3] | Potency [4] | Potency [5] | outcome [6] | Potency [7] | activity change, negative = inhibition [8] | max response [8, 19] | max response [8, 20] | Potency [9] | Potency [10] | Potency [11] | Potency [12] | Potency [13] | Potency [14] | Potency [15] | Potency [16] | activity change, negative = inhibition [17] | Potency [18]
1 | O=c1c(-c2ccc(F)cc2)nc2cnc(Oc3ccccc3)nc2n1C1CC1 | 2.54% (inactive) | 5.2% (inactive) | -10.8% (inactive) | > 9.22 µM (inactive) | > 46 µM (inactive) | inactive | inactive | 0.468% (inactive) | 0.149% | -1.57% | inactive | inactive | inactive | inactive | inactive |  |  |  |  | 
2 | CN1CCN(c2ccnc(-c3ccoc3)n2)CC1 | 21.7% (inactive) | -15.5% (inactive) | 11.2% (inactive) |  | > 46 µM (inactive) | inactive | inactive | 0.402% (inactive) | 20.2% | 20.2% | inactive | inactive | inactive |  | inactive | 12.6 µM (active) |  |  |  | 
3 | CN(C)c1ncc2nc(-c3ccc(F)cc3)c(=O)n(Cc3cccs3)c2n1 | 14.3% (inactive) | 5.02% (inactive) | -1.13% (inactive) | > 9.22 µM (inactive) | > 46 µM (inactive) |  |  | 2.1% (inactive) | 26.1% | 28% | inactive | inactive |  | inactive | inactive | 1 µM (active) | > 11.4 µM (inactive) |  |  | 
4 | NCCn1c(=O)c(CCc2ccccc2)nc2cncnc21 | -1.99% (inactive) | -4.68% (inactive) | -4.77% (inactive) | > 9.22 µM (inactive) | > 46 µM (inactive) | inactive | inactive | 4.81% (inactive) | 26.7% | 29.9% | inactive | inactive |  | inactive | inactive | 12.6 µM (active) | > 11.4 µM (inactive) | inactive |  | 
5 | Cc1noc(C)c1-c1cc(N2CCN(C)CC2)ncn1 | 4.49% (inactive) | -0.822% (inactive) | 7.9% (inactive) | > 46 µM (inactive) | > 46 µM (inactive) | inactive | inactive | 3.89% (inactive) | 22.8% | 26.7% | inactive | inactive |  | inactive | inactive | 10 µM (active) | > 11.4 µM (inactive) |  | 31% [at 2.29 µM] (inactive) | 
6 | Cc1cccc(CNc2cc(-c3c(C)noc3C)ncn2)c1 | -5.03% (inactive) | -10.8% (inactive) | -4.88% (inactive) | > 46 µM (inactive) | > 46 µM (inactive) | inactive | inactive | 8.24% (inactive) | 14.9% | 22% | 15.8 µM (active) | 15.8 µM (active) |  | inactive | inactive | 1 µM (active) | > 11.4 µM (inactive) | inactive |  | 5.01 µM (active)
